The values that follow come from PubChem BioAssay (NCI).

Common to all, as to assay: NCI-60 one-dose screen, 48 h (100 = growth as untreated, 0 = no growth, -100 = all killed)
Holding throughout (conditions): 10 µM unless noted

Assay [1] relates to NCI-H23 lung.
The test system of assay [2] is NCI-H226 lung.
In assay [3] the test system is NCI-H322M lung.
In assay [4] the test system is HOP-62 NSCLC.
For assay [5], the system named is NCI-H460 lung.
The test system of assay [6] is HOP-92 NSCLC.
Assay [7] relates to NCI-H522 lung.
Assay [8] concerns A549/ATCC NSCLC.
Assay [9] has as its system 786-0 renal.
Assay [10] relates to COLO 205 colon.
The subject of assay [11] is DU-145 prostate.
Assay [12] relates to K-562 leukemia.
The test system of assay [13] is MALME-3M melanoma.
The test system of assay [14] is MDA-MB-231 breast.
In assay [15] the test system is RXF 393 renal.
Assay [16] deals with SF-268 CNS.
Assay [17] has as its system SF-295 CNS.
Assay [18] relates to SF-539 CNS.
For assay [19], the system named is UACC-257 melanoma.
Assay [20] deals with M14 melanoma.

Compounds without any hit were thinned out: in the full panel of roughly 83,000, 20% have a hit.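 A percent growth of 40 corresponds to 60% growth inhibition; 0 means no net growth; -100 means all cells died. Active threshold: below 10.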 Values without a mark were called inactive. Active and inactive are the calls of the source.

Regarding `COc1cccc(-c2nc3occn3c2-c2ccnc(NCCCNS(=O)(=O)c3cccc(F)c3)n2)c1`, the growth in [1] is 89.7%; in assay [2], 62.2%; in assay [3] it was 107%; in assay [4], 108%; in [5] it was 82.6%; in [6] it was 91.9%. For the same molecule, the growth in [7] was 74.9%; in [8], 97.4%; in assay [9], 103%; in assay [10], 45.5%; in assay [11] it was 93.8%; in [12] it was 69%. In addition, the growth in assay [13] was 70.2%; in [14] it was 104%; in [15], 99.2%; in assay [16], 87%; in assay [17], 94.8%; in assay [18], 106%. The growth is 83.8% in [19] and 60.9% in assay [20].

On to `CN(C)C(=O)c1cc2cnc(Nc3ccc(-c4csc5c(=O)cc(N6CCOCC6)oc45)cc3)nc2n1C1CCCC1`, for which the growth is -10.2% (active) in [1]; 2.17% (active) in assay [2]; -29% (active) in assay [3]; -30.4% (active) in assay [4]; -26.4% (active) in assay [5]; -3.68% (active) in assay [6]. Moreover, the growth in assay [7] is -65.1% (active); in assay [8], -36.8% (active); in assay [9] it was -1.22% (active); in assay [10] it was -84.3% (active); in [11], -97.1% (active); in [12] it was 2.96% (active). Moreover, the growth in assay [13] is -67.9% (active); in assay [14] it was -7.21% (active); in [15] it was -85.8% (active); in assay [16], -2.94% (active); in assay [17] it was -36.9% (active); in assay [18] it was -70.2% (active). Further, the values for the growth in [19] and in assay [20] were -81.5% (active) and -73.4% (active), respectively.

`COc1ccc(/C(C)=N/NC(=O)CSc2nc3ccccc3c(=O)n2Cc2ccc(S(N)(=O)=O)cc2)c(OC)c1`: the growth in assay [1] is 101%; in assay [2] it was 93.9%; in [3], 94.8%; in [4], 100%; in assay [5], 102%; in assay [6] it was 112%. For the same molecule, the growth in [7] is 96%; in [8], 102%; in assay [9], 105%; in [10], 118%; in assay [11], 108%; in [12], 94.9%. In addition, the growth in assay [13] was 102%; in assay [14], 96.2%; in assay [15] it was 102%; in assay [16], 91.8%; in [17], 98.7%; in assay [18], 100%. Besides, the results for the growth in assay [19] and in assay [20] were 107% and 104%, respectively.

As for `COc1ccc(CC(C)=C(c2ccc(OCCN(C)C)cc2)c2ccc(OCCN(C)C)cc2)cc1`, the growth in assay [1] is 89.3%; in [2], 88.9%; in assay [3], 85.8%; in [4], 82.6%; in assay [5], 79.6%; in [6], 37.1%. The growth is 79.5% in assay [7]; 77.1% in assay [8]; 68.1% in assay [9]; 67.3% in [10]; 83.1% in assay [11]; -28.1% (active) in [12]. The growth in assay [13] is 96%; in [14], 39%; in [15], 74.2%; in assay [16], 82.7%; in assay [17], 67.3%; in assay [18], 81.7%. The figures for the growth in [19] and in assay [20] were 92.7% and -39.7% (active), respectively.

With `CCSc1ccc2c(c1)N(CCCN1CCN(C)CC1)c1ccccc1S2`, the growth in assay [1] was 74.2%; in assay [2] it was 90.5%; in [3] it was 73.1%; in [4] it was 69.8%; in assay [5], 9.17% (active); in [6], 20.3%. Also, the growth was 70.3% in assay [7]; 53.6% in assay [8]; 43.2% in assay [9]; -62.1% (active) in assay [10]; 56.3% in assay [11]; -20.9% (active) in [12]. In addition, the growth in assay [13] is -61.6% (active); in [14] it was 16.5%; in assay [15], 18.6%; in assay [16], 55.8%; in [17], 35.4%; in assay [18], 63.2%. For the same molecule, the growth in [19] is -69.8% (active); in assay [20] it was -86.9% (active).

In the case of `CCCCN(CCCC)CCc1c(C)cc(C)c(CCN(CCCC)CCCC)c1O`, the growth in assay [1] was 4.18% (active); in assay [2] it was 26.8%; in assay [3] it was 35.5%; in [4], 62.4%; in assay [5] it was 7.59% (active); in assay [6] it was -11.3% (active). In addition, the growth in assay [7] was -6.82% (active); in assay [8] it was 41.5%; in assay [9], 41.1%; in assay [10], 20%; in assay [11], 52.9%; in assay [12] it was 21.2%. The growth in assay [13] is -15.9% (active); in assay [14] it was 48.3%; in assay [15], 40.1%; in [16], 49.5%; in [17] it was 31.3%; in assay [18], 67.6%. In addition, the growth was 7.47% (active) in [19] and 38.8% in assay [20].

Turning to `Nc1nnc(C(=O)c2cnc3n(c2=O)CCCCC3)s1`, the growth in assay [1] was 96.7%; in assay [2] it was 92.4%; in [3], 103%; in assay [4], 101%; in assay [5], 108%; in assay [6] it was 98.4%. Further, the growth in assay [7] is 98%; in [8], 102%; in [9], 101%; in assay [10], 118%; in [11], 103%; in assay [12], 92.3%. For the same molecule, the growth in assay [13] was 101%; in assay [14], 90.4%; in assay [15], 104%; in assay [16], 96.6%; in [17], 101%; in [18], 94.3%. The growth in [19] is 101%; in assay [20] it was 96.7%.
